Among the test systems are RPMI-8226 leukemia; OVCAR-8 ovarian; OVCAR-5 ovarian; OVCAR-4 ovarian; SK-OV-3 ovarian; IGROV1 ovarian; OVCAR-3 ovarian; HS 578T breast; NCI/ADR-RES ovarian.
Holding throughout (experiment): NCI-60 one-dose screen, 48 h (100 = growth as untreated, 0 = no growth, -100 = all killed)
Settings in all cases: 10 µM

Structures are written as SMILES. The panel holds about 83,000 compounds, 20% with a hit somewhere; the sample as a whole holds those more often.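 For each line, cells grew in 96-well plates with the test compound present at a single concentration for 48 hours.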 Unmarked numbers belong to inactive results. The source made the active and inactive calls. Rule for the calls: active = growth percent below 10; inactive = the rest.

As for `CC1(C)CC[C@]2(C(=O)N3CCOCC3)CC[C@]3(C)C(=CC[C@@H]4[C@@]5(C)CC[C@H](NCO)C(C)(C)[C@@H]5CC[C@]43C)[C@H]2C1`, the growth in the experiment on RPMI-8226 leukemia is -38.5% (active); in the experiment with OVCAR-8 ovarian it was -73.5% (active); in the experiment with OVCAR-5 ovarian, -99.9% (active); in the experiment on OVCAR-4 ovarian, -89.5% (active); in the experiment with SK-OV-3 ovarian it was -86.4% (active); with IGROV1 ovarian it was -85.6% (active). Moreover, the values for the growth with OVCAR-3 ovarian, in the experiment with HS 578T breast and in the experiment with NCI/ADR-RES ovarian were -82.7% (active), -68.2% (active) and -73.1% (active), respectively.

Regarding `C=C1CC[C@H](C(=C)C)[C@H]2C=C(C)C(=O)C3=C(C(=O)[C@@](C)(O)C3)[C@H]12`, the growth in the experiment on RPMI-8226 leukemia is -22.5% (active); with OVCAR-8 ovarian, -96.5% (active); in the experiment with OVCAR-5 ovarian, -87.2% (active); with OVCAR-4 ovarian it was -81.8% (active); in the experiment with SK-OV-3 ovarian, -89.1% (active); with IGROV1 ovarian, -61.4% (active). Also, the growth is -41.7% (active) with OVCAR-3 ovarian, -13.1% (active) with HS 578T breast and -31.1% (active) in the experiment on NCI/ADR-RES ovarian.

As for `COc1ccsc1/C=N/NC(=O)c1[nH]c2ccc(Br)cc2c1-c1ccccc1`, the growth is -13.6% (active) in the experiment with RPMI-8226 leukemia; -16.2% (active) in the experiment on OVCAR-8 ovarian; 26.6% with OVCAR-5 ovarian; 22.1% in the experiment with OVCAR-4 ovarian; 20.9% in the experiment with SK-OV-3 ovarian; 22.6% in the experiment on IGROV1 ovarian. Also, the growth is 25.8% in the experiment on OVCAR-3 ovarian, -1.24% (active) with HS 578T breast and -23.9% (active) with NCI/ADR-RES ovarian.

As to `C=C(C)[C@@H]1CC[C@]2(C)[C@H](CC=C3[C@@H]4CC(C)(C)CC[C@]4(C(=O)N4CCOCC4)CC[C@]32C)[C@@]1(C)CCCN`, the growth in the experiment on RPMI-8226 leukemia was -51.2% (active); in the experiment on OVCAR-8 ovarian it was -66.3% (active); with OVCAR-5 ovarian, -98.9% (active); in the experiment with OVCAR-4 ovarian, -89.4% (active); in the experiment with SK-OV-3 ovarian it was -94.6% (active); with IGROV1 ovarian it was -91.2% (active). Further, the figures for the growth with OVCAR-3 ovarian, in the experiment with HS 578T breast and with NCI/ADR-RES ovarian were -84.8% (active), -63.4% (active) and -59.8% (active), respectively.

With `CN(CCF)c1ccc(/C=C/C(=O)c2ccc(N)cc2O)cc1`, the growth is 62.8% in the experiment with RPMI-8226 leukemia; 70.6% in the experiment with OVCAR-8 ovarian; 90% in the experiment with OVCAR-5 ovarian; 68.8% in the experiment on OVCAR-4 ovarian; 105% in the experiment with SK-OV-3 ovarian; 94.3% in the experiment with IGROV1 ovarian. Further, the values for the growth with OVCAR-3 ovarian, in the experiment on HS 578T breast and with NCI/ADR-RES ovarian were 80.8%, 112% and 71.7%, respectively.

Turning to `CN(C)c1cccc2c(S(=O)(=O)Nc3cccc(-c4csc(NC(=O)CCCCCN5CCN(c6cc7c(cc6F)C(=O)N(C6CCC(=O)NC6=O)C7=O)CC5)n4)c3)cccc12` (configuration not stated), the growth in the experiment with RPMI-8226 leukemia is 50.7%; in the experiment on OVCAR-8 ovarian it was 94.6%; in the experiment on OVCAR-5 ovarian, 105%; in the experiment on OVCAR-4 ovarian, 66.6%; with SK-OV-3 ovarian it was 86.9%; in the experiment on IGROV1 ovarian, 96.3%. For the same compound, the growth was 99.8% with OVCAR-3 ovarian, 70.4% in the experiment on HS 578T breast and 98.4% in the experiment on NCI/ADR-RES ovarian.

For `C#Cc1ccc(S(=O)(=O)Nc2cccc(-c3csc(NC(C)=O)n3)c2)cc1`, the growth is 42.1% in the experiment with RPMI-8226 leukemia; 85.5% with OVCAR-8 ovarian; 101% with OVCAR-5 ovarian; 59.7% in the experiment on OVCAR-4 ovarian; 88.9% in the experiment with SK-OV-3 ovarian; 49.5% in the experiment on IGROV1 ovarian. Moreover, the growth is 82.7% with OVCAR-3 ovarian, 83.6% with HS 578T breast and 70.8% in the experiment with NCI/ADR-RES ovarian.

Consider `Clc1ccc(/C=N/Nc2ncnc3sc4c(c23)CCN(Cc2ccccc2)C4)cc1`, for which the growth with RPMI-8226 leukemia was 14%; in the experiment on OVCAR-8 ovarian it was -56.2% (active); with OVCAR-5 ovarian, -18.8% (active); in the experiment with OVCAR-4 ovarian it was -75.9% (active); in the experiment with SK-OV-3 ovarian it was 30.3%; in the experiment on IGROV1 ovarian, 34.4%. In addition, the growth was -79.9% (active) with OVCAR-3 ovarian, -11% (active) with HS 578T breast and -55.2% (active) with NCI/ADR-RES ovarian.

`COc1ccc(N(C)c2cc(C#N)nc3ccccc23)cc1N`: the growth with RPMI-8226 leukemia is 19.9%; with OVCAR-8 ovarian, 14.1%; in the experiment with OVCAR-5 ovarian, 34.6%; in the experiment on OVCAR-4 ovarian, 55%; with SK-OV-3 ovarian, 23.8%; in the experiment on IGROV1 ovarian, 17.1%. In addition, the growth is 7.72% (active) in the experiment with OVCAR-3 ovarian, 36.9% in the experiment on HS 578T breast and -31.7% (active) in the experiment on NCI/ADR-RES ovarian.

For `O=C1Nc2ccc(Cl)cc2/C1=C/c1ccc(OCc2ccc(Br)cc2F)cc1`, the growth is 44.7% in the experiment on RPMI-8226 leukemia; 5.33% (active) with OVCAR-8 ovarian; 70.6% in the experiment on OVCAR-5 ovarian; -20.5% (active) in the experiment on OVCAR-4 ovarian; 25.1% in the experiment on SK-OV-3 ovarian; 39.2% with IGROV1 ovarian. Also, the growth in the experiment with OVCAR-3 ovarian was 0.51% (active); with HS 578T breast, -0.705% (active); with NCI/ADR-RES ovarian it was 13.1%.

`COc1ccc2[nH]c(O)c(N=NC(=O)c3cc(-c4ccc(C)cc4)nc4ccccc34)c2c1`: the growth with RPMI-8226 leukemia is 76.4%; with OVCAR-8 ovarian, 88.5%; with OVCAR-5 ovarian, 119%; with OVCAR-4 ovarian, 91.8%; in the experiment on SK-OV-3 ovarian, 106%; with IGROV1 ovarian, 102%. The growth in the experiment on OVCAR-3 ovarian is 98.3%; in the experiment on HS 578T breast, 91%; in the experiment with NCI/ADR-RES ovarian, 71.6%.

As for `O=C(COc1ccc(NC(=O)Nc2ccc(Cl)cc2)cc1)N=Nc1c(O)[nH]c2ccc([N+](=O)[O-])cc12`, the growth in the experiment with RPMI-8226 leukemia was 22.3%; with OVCAR-8 ovarian it was 16.1%; with OVCAR-5 ovarian, 69.4%; with OVCAR-4 ovarian, -11.6% (active); with SK-OV-3 ovarian it was 85.2%; in the experiment on IGROV1 ovarian it was 79.5%. For the same compound, the growth is -55.9% (active) in the experiment on OVCAR-3 ovarian, 13.7% with HS 578T breast and 92.6% in the experiment on NCI/ADR-RES ovarian.

Regarding `Cc1ccc(S(=O)(=O)c2nc(-c3ccccc3)oc2S(=O)(=O)CC(=O)N2CCCC2)cc1`, the growth in the experiment on RPMI-8226 leukemia is -53.4% (active); with OVCAR-8 ovarian, -86.7% (active); in the experiment with OVCAR-5 ovarian, -87.2% (active); in the experiment with OVCAR-4 ovarian, -92.7% (active); in the experiment on SK-OV-3 ovarian, 68.4%; in the experiment with IGROV1 ovarian it was 18.4%. Further, the growth in the experiment on OVCAR-3 ovarian is -92.8% (active); in the experiment on HS 578T breast, 20.5%; in the experiment on NCI/ADR-RES ovarian it was -69.5% (active).

The values are drawn from PubChem BioAssay (NCI).
